# In PubChem BioAssay:
# Test: compound effects on lung adenocarcinoma cell viability – A549, calcein-AM fluorescence, 48 h, basal, profiling panel (AID 1162); further: test concentration not given here
# Conditions: higher = more signal
row,Structure (SMILES),z-score
1,COCCOC(=O)N1C(=O)[C@@]2(c3cc(C#Cc4ccc(OC)cc4)ccc31)[C@H](C(N)=O)[C@H]1C(=O)O[C@H](c3ccccc3)[C@H](c3ccccc3)N1[C@@H]2c1ccccc1OCCO,-1.25
2,C=CCN1C(=O)[C@@]2(O[C@@H](CCO)[C@H]([Si](C)(C)c3ccc(OC)cc3)[C@H]2C)c2cc(NC(=O)c3ccc(OC)cc3)ccc21,-0.52
3,COC(=O)[C@@]1(Cc2ccc(F)cc2)[C@@H]2[C@@H](CC(=O)[C@H]2CC(=O)C(=O)N(C)C)CN1C(=O)c1ccccc1,-0.294
4,O=C1C2C=CC(C(O)c3ccc(F)cc3)N(Nc3ccccc3F)C2C(=O)N1c1ccccc1 (centres undefined),-1.39
5,C=CCN(Cc1ccccc1)C(=O)C(c1cccs1)N(CCOCCO)C(=O)/C=C\C(=O)O (centres undefined),0.902
6,C=C(CCCC)/C(=C/C[C@@H](OC(C)=O)c1ccccc1OCCO)c1cnc2ccccc2c1,-0.865
7,COc1cc2c(cc1OC)CN(C(=O)[C@@H]1[C@H]3C(=O)O[C@H](c4ccccc4)[C@H](c4ccccc4)N3[C@H](c3ccc(O)cc3)[C@@]13C(=O)Nc1ccc(C#CC4(O)CCCCCC4)cc13)CC2,0.192
8,COCCOC(=O)N1C(=O)[C@@]2(c3cc(C#Cc4ccc(OC)cc4)ccc31)[C@H](c1ccc(O)cc1)N1[C@H](c3ccccc3)[C@H](c3ccccc3)OC(=O)[C@H]1[C@@H]2C(=O)NC[C@H](O)c1ccccc1,-0.828
9,COCCOC(=O)N1C(=O)[C@@]2(c3cc(C#CC4=CCCCC4)ccc31)[C@H](C(=O)Nc1nc3ccccc3s1)[C@H]1C(=O)O[C@H](c3ccccc3)[C@H](c3ccccc3)N1[C@@H]2c1ccccc1OCCO,-0.812
